Assay results from PubChem BioAssay (EPA / NIEHS).
“And” between values parts separate entries of the source, which are not always exact repeats. Equal values may be shown once. The source made the active and inactive calls. Rule for the calls: active = hit-call score of the fitted dose curve at least 0.9, where 1 is the maximum; inactive = score below 0.9.

Read-out: Vascular cell adhesion molecule 1 (VCAM1), VCAM1 (gene 7412)
Test: BSK_hDFCGF_VCAM1: BioMAP Diversity Plus: hDFCGF Assay for Vascular cell adhesion molecule 1 (VCAM1) Biomarker Activity (AID 2283065)
Settings: primary human foreskin fibroblasts; actives raise or lower the signal
Experimental: BSK_hDFCGF is a cell-based, multiplexed-readout assay that uses foreskin fibroblast, a human skin primary cell, with measurements taken at 24 hours after chemical dosing in a 96-well plate.BSK_hDFCGF_VCAM1 is an assay component measured in the BSK_hDFCGF assay. It measures VCAM-1 antibody related to regulation of gene expression using ELISA technology.Data from the assay component BSK_hDFCGF_VCAM1 was analyzed into 1 assay endpoint. This assay endpoint, BSK_hDFCGF_VCAM1, was analyzed with bidirectional fitting relative to DMSO as the negative control and baseline of activity. Using a type of binding reporter, gain or loss-of-signal activity can be used to understand changes in the signaling as they relate to the gene VCAM1. Furthermore, this assay endpoint can be referred to as a primary readout, because this assay has produced multiple assay endpoints where this one serves a signaling function. To generalize the intended target to other relatable targets, this assay endpoint is annotated to the cell adhesion molecules intended target family, where the subfamily is Immunoglobulin CAM.
The levels of cell surface (or secreted, indicated by the prefix "s") biomarker endpoints were measured by ELISA. Overt cytotoxicity to cells in confluent adherent cultures (all systems other than the BT system) was assessed by measuring total protein levels using sulforhodamine B (SRB) staining in parallel cultures at the time of biomarker measurements, indicated as SRB endpoints. For proliferation assays for adherent cell types, individual cell types are cultured at sub-confluence and relative cell numbers quantified by SRB staining at time points optimized for each system (48 h: 3C and CASM3C systems; 72 h: BT and HDF3CGF systems; 96 h: SAg system). SRB was performed by staining cells with 0.1% SRB after fixation with 10% TCA and reading wells at 560 nm.Viability and proliferation of PBMC (T cells) was quantified by Alamar Blue reduction for the SAg and BT systems. For PBMC viability (referred to as PBMC Cytotoxicity within the assay endpoint names), cells were plated (75,000/well in a 96-well plate) and then chemical samples added for 1 h before addition of activators, SEB and TSST-1 (20 ng/mL final concentration each). Cells were incubated for 90 h. Then, Alamar Blue (20 uL/well) (Invitrogen, Cat DAL1100) was added for 6 h, and the plates were read with a fluorescence microplate reader at 546/580 nm (excitation/emission). For PBMC proliferation, cells were plated and activated as above but incubated for only 16 h prior to addition of Alamar Blue. Plates were read after 6 h.

SMILES	outcome	AC50
CC(C)Cc1ccc(C(C)C(=O)O)cc1 (stereo not given)	inactive	
C[C@]12CC[C@@H]3c4ccc(O)cc4CC[C@H]3[C@@H]1CC[C@@H]2O		20 µM (active)
C=C(F)C(=O)OC(C(F)(F)F)C(F)(F)F	inactive	
c1ccc2c(c1)-c1ccc3ccc4cccc5cc-2c1c3c45	inactive	
O=C(c1ccc(OCCN2CCCCC2)cc1)c1c(-c2ccc(O)cc2)sc2cc(O)ccc12		31.4 µM (active)
CC(=O)CCC=C(C)CCC=C(C)C	inactive	
CC(C)CCCC(C)(C)O	inactive	
c1ccc(OCCOc2ccccc2)cc1	inactive	
CCn1cc(C(=O)O)c(=O)c2ccc(C)nc21	inactive	
CCCO[Si](OCCC)(OCCC)OCCC	inactive	
CC(C)(CO)CO	inactive	
CC(=O)OC(C)(C)C1CC=C(C)CC1 (stereo not given)	inactive	
CC(=O)c1ccc(C)cc1	inactive	
C=C(C)C(=O)OCCC(F)(F)C(F)(F)C(F)(F)C(F)(F)C(F)(F)C(F)(F)C(F)(F)C(F)(F)F	inactive	
C=C(C)C(N)=O	inactive	
CC/C(=C(\c1ccccc1)c1ccc(OCCN(C)C)cc1)c1ccccc1		9.88 µM (active) and 9.9 µM (active)
CCCCN(CCO)CCO	inactive	
Nc1ccc(N)c([N+](=O)[O-])c1	inactive	
CCC(=O)OCC=Cc1ccccc1	inactive	
C=CC(=O)OCC(CO)(COC(=O)C=C)COC(=O)C=C		0.0263 µM (active)

SMILES	outcome	AC50
OCC(F)(OC(F)(F)C(F)(OC(F)(F)C(F)(F)C(F)(F)F)C(F)(F)F)C(F)(F)F (stereo not given)		2.25 µM (active) and 2.1 µM (active)
NC(=O)c1c(Cl)cccc1Cl	inactive	
CC1(C)[C@H](C=C(Cl)Cl)[C@H]1C(=O)OCc1cccc(Oc2ccccc2)c1	inactive	
C#C[C@]1(O)CC[C@H]2[C@@H]3CCc4cc(O)ccc4[C@H]3CC[C@@]21C	inactive	
CC(C)(C)c1cccc(O)c1	inactive	
O=C(O)C(F)(F)C(F)(F)C(F)(F)C(F)(F)C(F)(F)C(F)(F)C(F)(F)C(F)F	inactive	
CC(=O)OCC=C(C)CCC=C(C)CCC=C(C)C	inactive	
CCCCCCCCCC(=O)OCC		31.9 µM (active)
O=S(=O)(O)C(F)(F)C(F)(F)OC(F)(F)C(F)(F)F	inactive	
CC=CC(=O)C1=C(C)C=CCC1(C)C	inactive	
COc1ccccc1NC(=O)CC(C)=O	inactive	
CCOC(=O)CCCCCCCCC(=O)OCC	inactive	
O=C(O)C(F)(F)OC(F)(F)C(F)(F)OC(F)(F)C(F)(F)C(F)(F)C(F)(F)F		5.95 µM (active) and 13.8 µM (active)
CC1=CC(C)C(C=O)C(C)C1 (stereo not given) (tested in a mixture with another compound)	inactive	
COC(=O)c1ccc(C(=O)OC)cc1	inactive	
CCCCCCCC1CCCC1=O (stereo not given)	inactive	
CCOC(=O)C=Cc1ccccc1	inactive	
C=C1CC/C=C(\C)CC[C@@H]2[C@@H]1CC2(C)C		28 µM (active)
CCCCCCCCCCCCS		7.26 µM (active)
O=C1OC2(c3ccc(O)cc3Oc3cc(O)ccc32)c2ccccc21	inactive	
